Assay results from PubChem BioAssay (NCI).
Several values for one entry are separate records, joined by “and”; a condition that tells them apart may be missing. Equal entries are not always repeated. Compounds without any hit were thinned out: in the full panel of roughly 79,000, 15% have a hit. A number with no mark means an inactive call. Activity calls are given as the source filed them. Rule as the data show it: active = growth inhibition above about 70%; inactive = the rest.

test: NCI Yeast Anticancer Drug Screen. Data for the bub3 strain (AID 167); settings: S. cerevisiae bub3 mutant strain, at 50.0 µM, stronger effect = higher value
How it was run: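 Compounds were applied to a genetically altered yeast strain carrying a cell-cycle control defect. Growth inhibition was scored against vehicle-treated controls.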

Structure (SMILES) | growth inhibition
O=C1C(CN2CCCCC2)CCCC1CN1CCCCC1 (stereo unspecified) | -3.9% and 59.3%
NC(=O)c1cc(Br)cc(Br)c1O | 89.8% (active)
CN(C)c1ccc(/C=C/c2ccc3ccccc3[n+]2C)cc1 | 84.2% (active)
C1=C(CN2CCCCC2)COc2ccccc21 | 59.8%
O=C1Nc2ccccc2C1(O)C/C(=N/O)c1ccc2ccccc2c1 (stereo unspecified) | 14.9%
CC(C)(S)C(N)C(=O)O (stereo unspecified) | -13.6% and -0.75% and 24.6%
COC(=O)[C@@H](NS(=O)(=O)CC12CCC(CC1)C2(C)C)C(C)(C)C | 10.9%
CN(CCN1C(=O)c2cccc3cccc(c23)C1=O)CCN1C(=O)c2cccc3cccc(c23)C1=O | 96% (active)
CN(C)CCCN=c1c2ccccc2n(O)c2cccc([N+](=O)[O-])c12 | 45.4%
O=C(/C=C/c1ccc(Cl)cc1)NC1C=Nc2ccc([N+](=O)[O-])cc2NC1=O (stereo unspecified) | 92.3% (active)
O=C(CC(=O)CC(O)(c1ccccc1)c1ccccc1)CC(=O)c1ccccc1 | 97.2% (active)
O=C(c1ccc(Cl)cc1)C(O)c1ccc(Cl)cc1 (stereo unspecified) | 65.8%
COc1ccc2c(c1)C(Cc1ccc(Oc3ccc(CC4c5cc(OC)ccc5CC[N+]4(C)C)cc3)cc1)[N+](C)(C)CC2 (stereo unspecified) | 84.7% (active)
O=C(NO)c1cccnc1 | 11.8%
Oc1c(Cl)c(Cl)c(Cl)c2ccccc12 | 91.2% (active)
CSC1SCC2C(=O)N(C)C(C(C)C)C(=O)OCC(NC(=O)c3cnc4ccccc4n3)C(=O)NC(C)C(=O)N(C)C1C(=O)N(C)C(C(C)C)C(=O)OCC(NC(=O)c1cnc3ccccc3n1)C(=O)NC(C)C(=O)N2C (stereo unspecified) | 98.7% (active) and 90.3% (active)
